Assay results reported in PubChem BioAssay (NCI).
About 83,000 compounds went through this panel and 20% of them were active in at least one assay; those are over-represented in the sample as a whole.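 Assay: single dose, 48 h. Readout: percent growth (0 = no net growth; negative = cell death). Active: <10.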 Active and inactive are the calls of the source.

Tests used:
Assay in all cases: NCI-60 one-dose screen, 48 h (100 = growth as untreated, 0 = no growth, -100 = all killed)
Conditions in all cases: 10 µM unless noted
[1] = test system: T-47D breast
[2] = test system: BT-549 breast
[3] = test system: MDA-MB-435 melanoma
[4] = test system: SW-620 colon
[5] = test system: MCF7 breast
[6] = test system: HCT-116 colon
[7] = test system: HCC-2998 colon
[8] = test system: KM12 colon

Measured: growth

COc1cnc2c(c1)C(=O)c1c-2n(CCCCl)c(=O)c2ccncc12
inactive: [1] 28.9% | [2] 56.8% | [3] 79.2% | [4] 36.3% | [5] 17.9% | [6] 40.4% | [7] 75.6% | [8] 67.8%

O=C(/C=C/c1ccc(Oc2ccc(Br)cc2)cc1)c1ccc(Br)cc1
inactive: [1] 92.3% | [2] 110% | [3] 93% | [4] 93.7% | [5] 73% | [6] 97.6% | [7] 95.5% | [8] 95.7%

C=C1C(=O)O[C@H]2[C@H]1CC/C(Cn1cc(CCC)nn1)=C\CC[C@@]1(C)O[C@@H]21
active: [1] -40.1% | [4] -0.143% | [6] -55.7%
inactive: [2] 40.4% | [3] 36.2% | [5] 11.1% | [7] 73.6% | [8] 81.1%

C#CC#CC#CC#CC#CC#CC#CC#CC[C@@H]1OC[C@@H](COC(=O)O[C@@H](C(=O)O[C@H]2C[C@@]3(O)[C@@H](OC(=O)c4ccccc4)[C@@H]4[C@]5(OC(C)=O)CO[C@@H]5C[C@H](O)[C@@]4(C)C(=O)[C@H](OC(C)=O)C(=C2C)C3(C)C)[C@@H](NC(=O)c2ccccc2)c2ccccc2)O1
inactive: [1] 91.3% | [2] 17% | [3] 101% | [4] 101% | [5] 13.6% | [8] 96.6%
active: [6] 7.34% | [7] -43.9%

CCCCNC(=O)Oc1ccc(/C(=C(/C)Cc2ccc(OC)cc2)c2ccc(OCCN3CCCCCC3)cc2)cc1
inactive: [1] 38.8% | [2] 93.2% | [3] 90.5% | [4] 85.9% | [5] 27.3% | [6] 54.9% | [7] 83.8% | [8] 60.6%

CCOC(=O)C1=C(C)C(Cl)=N/C1=C\c1[nH]c(Cl)c(C)c1C(=O)OCC
inactive: [1] 94.9% | [2] 91.2% | [3] 103% | [4] 106% | [5] 90.3% | [6] 84.5% | [7] 130% | [8] 100%

CN(C)c1ccc(-c2nc(-c3ccccc3)c(-c3ccccc3)[nH]2)cc1
inactive: [1] 79.3% | [2] 104% | [3] 89.7% | [4] 108% | [5] 83.1% | [6] 86.7% | [7] 117% | [8] 96.1%

O=C1c2ccccc2C(=O)c2c1cc1c(c2[N+](=O)[O-])OCO1
active: [1] 4.66% | [4] 7.14% | [5] 3.53% | [6] 1.94% | [7] -46.4% | [8] 0.869%
inactive: [2] 15.8% | [3] 56.3%

S=c1nc2oc(-c3ccccc3)c(-c3ccccc3)c2c(/N=C\c2ccco2)[nH]1
inactive: [1] 65.9% | [2] 103% | [3] 108% | [4] 101% | [5] 93.1% | [6] 84.4% | [7] 109% | [8] 94.1%

CC1(C)CC(=O)c2c(nn(-c3ccc(Br)cc3)c2-c2cn(-c3ccccc3)nc2-c2cccnc2)C1
inactive: [1] 70.8% | [2] 86.9% | [3] 105% | [4] 91.4% | [5] 75.2% | [6] 85% | [7] 106% | [8] 97.1%

O=C1/C(=C/c2ccccn2)NC(=S)N1c1ccccc1Cl
inactive: [1] 44.1% | [2] 83.8% | [3] 67.4% | [4] 37.9% | [5] 32.9% | [6] 12.2% | [7] 85.9% | [8] 67.4%

COC(=O)c1c2c(n3ccccc13)C(=O)c1ccccc1C2=O
inactive: [1] 73.4% | [2] 68.1% | [3] 84.6% | [4] 40.9% | [5] 42.5% | [6] 27.9% | [7] 88.3% | [8] 49.7%

Cc1c(CC(=S)N2CCOCC2)nnn1-c1cccc(C(F)(F)F)c1
inactive: [1] 103% | [2] 112% | [3] 103% | [4] 99.9% | [5] 104% | [6] 102% | [7] 119% | [8] 105%

N#Cc1c(Nc2ccc(N3CCOCC3)cc2)nc(SCC(=O)c2ccc(Br)cc2)nc1-c1ccccc1
inactive: [1] 102% | [2] 115% | [3] 109% | [4] 109% | [5] 94.8% | [6] 87.9% | [7] 100% | [8] 103%

Cc1ccc(/C=C(\C#N)n2nnc3cc(F)c(F)cc32)cc1
active: [1] -10.3% | [2] -18.4% | [3] -35.4% | [4] 9.9% | [6] -76.6% | [7] -10.6% | [8] 8%
inactive: [5] 12.6%

Cc1c(Cl)cccc1C(=O)Nc1nc2c(s1)CN(C(=O)c1ccc(C(F)(F)F)cc1)CC2
active: [3] -12.4% | [6] 8.9%
inactive: [1] 60.9% | [2] 24.8% | [4] 18.6% | [5] 17.3% | [7] 28.4% | [8] 18.9%

N#Cc1cccc(C2C3=C(COC3=O)N(CCO)c3cc4c(cc32)CCC4)c1 (stereo not given)
inactive: [1] 68.9% | [2] 33.5% | [4] 21.2% | [5] 23.2% | [7] 12.7% | [8] 11%
active: [3] -32.7% | [6] 8.71%

N#CC1CCc2c(c(-c3ccc4nc(N)sc4c3)nc3ccc4[nH]ncc4c23)C1 (stereo not given)
active: [3] -2.8%
inactive: [1] 94% | [2] 65.5% | [4] 39.1% | [5] 21.7% | [6] 25.6% | [7] 48.2% | [8] 24.4%

CCCCCCCCCCCCCCCCCCOc1ccccc1CC(=O)NCC[N+]1(C)CCCCC1
inactive: [1] 75.3% | [2] 74.9% | [3] 60.5% | [4] 63.8% | [5] 53.3% | [6] 57.4% | [7] 32.2% | [8] 28.8%

CC1C=CC(OC(=O)C(C)(O)CCC(O)(C(=O)OC2CC(O)C(C(C)C)CC2(C)O)C(C)C)(C(C)C)CC1 (stereo not given)
active: [1] -47.1% [4.63 µM] | [2] -81% [4.63 µM] | [3] -92% [4.63 µM] | [4] -67.8% [4.63 µM] | [5] -67.6% [4.63 µM] | [6] -40% [4.63 µM] | [7] -72.8% [4.63 µM] | [8] -77.4% [4.63 µM]

CN1CCN(C(=S)SCCCCOc2cc(=O)oc3ccccc23)CC1
inactive: [1] 55.6% | [2] 81.3% | [3] 96.7% | [4] 100% | [5] 78.6% | [6] 86.8% | [7] 98.1% | [8] 85.4%

CS(=O)(=O)c1nnc(-c2ccccc2)s1
inactive: [1] 44.4% | [2] 105% | [3] 96.5% | [4] 84.8% | [5] 77.8% | [6] 45.1% | [7] 103% | [8] 92.7%

O=c1c2ccccc2c(=O)c2c1sc1c(=O)c3ccc(O)cc3c(=O)c12
active: [1] -27.5% | [2] -92.6% | [3] -86.2% | [4] -71.1% | [5] -52.2% | [6] -29.2% | [7] -60.5% | [8] -31.5%

COc1ccc2cc(-c3ccnc4c(N=Nc5ccc(Cl)cc5)c(N)nn34)ccc2c1
inactive: [1] 94.5% | [2] 99.9% | [3] 105% | [4] 101% | [5] 97.3% | [6] 99.7% | [7] 97.6% | [8] 103%

O=C(O)c1cn(C2CC2)c2cc(N3CCN(C(=O)Nc4nc(-c5ccc(Br)cc5)cs4)CC3)c(F)cc2c1=O
active: [2] 1.15% | [3] 9.05% | [5] 5.12%
inactive: [1] 27.3% | [4] 21.6% | [6] 18.5% | [7] 35.4% | [8] 11.1%

CCc1ccc(CCC(=O)Nc2ncc(Cc3ccccc3)s2)o1
active: [3] -54.8%
inactive: [1] 42.5% | [2] 63.5% | [4] 28% | [5] 18.7% | [6] 23.4% | [7] 35.6% | [8] 18.4%

Cc1ccc2c(=O)cc(C(=O)Nc3sc4c(c3C(=O)NCc3cccnc3)CCCC4)oc2c1C
inactive: [1] 94% | [2] 107% | [3] 101% | [4] 101% | [5] 96.8% | [6] 109% | [7] 106% | [8] 97.1%

CNC1=C([N+](=O)[O-])C(c2ccc(OC)cc2)C(C#N)=C(c2cccs2)O1 (stereo not given)
inactive: [1] 91.7% | [2] 117% | [3] 108% | [4] 106% | [5] 96% | [6] 109% | [7] 109% | [8] 103%

COc1cc(-c2nc3c(ncc4ccc(=O)n(-c5ccccc5)c43)s2)cc(OC)c1OC
inactive: [1] 37.9% | [2] 61.8% | [3] 81% | [4] 89.4% | [5] 55.1% | [6] 79.6% | [7] 85% | [8] 79.3%

COc1ccc(C2=NN(C(C)=O)C(c3cn(-c4ccccc4)nc3-c3ccc(Cl)cc3)C2)cc1 (stereo not given)
inactive: [2] 48.4% | [3] 34.2% | [4] 17.3% | [5] 21.8% | [7] 36.3% | [8] 29.6%
active: [1] 7.93% | [6] -11.6%
